# PubChem BioAssay (NCATS)
# Values without a mark were called inactive. Inconclusive results are not listed. Where a call stands in place of a potency, no number is given. Activity calls are given as the source filed them. Unless noted, calls follow the shape of the dose curve; as a rule, active = well fitted curve in the direction sought with a large enough effect; inconclusive = small, poorly fitted or top-dose-only effect, or another doubt; inactive = no such curve, though single readings can be large; an effect the other way counts as inactive or inconclusive.
# Assays:
# [1] = biological target: Tyrosine-protein kinase Yes (Homo sapiens) (UniProt P07947); experiment: qHTS for small molecule inhibitors of Yes1 kinase: Primary Screen (AID 686947); also: nearly all actives have a fitted effect of over 60% in size
# Tyrosine-protein kinase Yes (Homo sapiens), sequence (P07947 whole entry, looked up): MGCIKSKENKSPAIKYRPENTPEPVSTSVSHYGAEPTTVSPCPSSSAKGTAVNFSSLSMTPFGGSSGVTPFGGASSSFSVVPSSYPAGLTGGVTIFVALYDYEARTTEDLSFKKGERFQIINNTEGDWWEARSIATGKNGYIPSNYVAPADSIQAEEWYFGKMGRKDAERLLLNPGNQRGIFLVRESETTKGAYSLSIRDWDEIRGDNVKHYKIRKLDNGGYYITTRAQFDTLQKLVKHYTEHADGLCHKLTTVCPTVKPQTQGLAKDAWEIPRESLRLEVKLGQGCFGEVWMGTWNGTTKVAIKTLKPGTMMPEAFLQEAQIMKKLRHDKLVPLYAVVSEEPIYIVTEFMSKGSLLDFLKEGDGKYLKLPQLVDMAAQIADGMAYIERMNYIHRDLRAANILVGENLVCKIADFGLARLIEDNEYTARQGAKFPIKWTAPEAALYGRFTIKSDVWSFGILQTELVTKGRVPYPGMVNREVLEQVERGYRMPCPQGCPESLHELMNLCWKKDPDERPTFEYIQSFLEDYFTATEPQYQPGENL
# How it was run: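 ADP-Glo luminescence readout; final 4 nM Yes1, 0.1 mM ATP, 0.3 mg/mL poly(E4Y), Tris pH 7.5, MgCl2, DTT, Brij-35. 20 min compound preincubation, 60 min reaction at RT. Normalized to DMSO wells with and without enzyme.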
# [2] = qHTS for small molecule inhibitors of Yes1 kinase: Counter Assay (AID 686950);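 also: no kinase present so only ADP-Glo detection of a fixed ADP amount is tested; luminescence from ADP-Glo reporting ADP in a fixed ATP and ADP mixture; series mostly up to about 77 µM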
# How it was run: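 Enzyme-free detection counter-screen: compounds preincubated 20 min in buffer, then 0.08 mM ATP plus 0.02 mM ADP added for 60 min at room temperature; ADP-Glo luminescence. Buffer 50 mM Tris pH 7.5, 10 mM MgCl2, 150 mM NaCl; normalized to ATP+ADP and ATP-only controls.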
# [3] = qHTS assay for small molecule agonists of the antioxidant response element (ARE) signaling pathway measured by Nrf2-dependant transcriptional activity (AID 720636; active = well fitted curve in the direction sought with a large enough effect in the repeat runs; an effect the other way counts as inactive or inconclusive)
# How it was run: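 Nrf2-dependent transcription read as ONE-Glo luciferase signal from ARE-luc HepG2 reporter cells after 16 hr compound treatment at 37 C, 5% CO2, in assay medium with 1% dialyzed FBS.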
# [4] = qHTS assay for small molecule agonists of the antioxidant response element (ARE) signaling pathway measured by Nrf2-dependant transcriptional activity - cell viability counter screen (AID 720653; active = well fitted curve in the direction sought with a large enough effect in the repeat runs; an effect the other way counts as inactive or inconclusive); settings: ARE-bla HepG2 viability, CellTiter-Glo ATP luminescence, 16 h; hits give low values
# How it was run: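 ARE-bla HepG2 cells treated with compounds for 16 h at 37C; this counter screen measures viability as intracellular ATP by CellTiter-Glo luminescence after 30 min at room temperature.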
# [5] = biological target: Nuclear receptor ROR-gamma (Homo sapiens) (UniProt P51449); experiment: qHTS assay for small molecule antagonists of the retinoid-related orphan receptor gamma (ROR-gamma) signaling pathway (AID 651802); also: series mostly up to about 92 µM; nearly all actives have a fitted effect of over 60% in size
# Nuclear receptor ROR-gamma (Homo sapiens), sequence (P51449 whole entry, looked up): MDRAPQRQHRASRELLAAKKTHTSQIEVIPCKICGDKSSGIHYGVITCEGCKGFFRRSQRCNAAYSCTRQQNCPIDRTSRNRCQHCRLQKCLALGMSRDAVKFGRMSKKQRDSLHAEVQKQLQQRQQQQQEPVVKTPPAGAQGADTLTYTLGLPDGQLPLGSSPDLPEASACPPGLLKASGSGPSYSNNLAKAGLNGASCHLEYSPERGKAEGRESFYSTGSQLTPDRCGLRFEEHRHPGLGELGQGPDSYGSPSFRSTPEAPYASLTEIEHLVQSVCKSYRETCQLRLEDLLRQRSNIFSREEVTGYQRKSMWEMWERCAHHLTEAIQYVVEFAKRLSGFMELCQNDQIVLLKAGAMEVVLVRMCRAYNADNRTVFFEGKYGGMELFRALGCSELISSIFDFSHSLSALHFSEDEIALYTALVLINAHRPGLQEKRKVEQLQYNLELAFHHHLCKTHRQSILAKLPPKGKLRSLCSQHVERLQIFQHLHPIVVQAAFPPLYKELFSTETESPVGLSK
# How it was run: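 CHO cells carrying TET-inducible ROR-gamma and an ROR response element–luciferase reporter were exposed to compound, then induced with doxycycline. After 16hr at 37C, luminescence was read; lower signal indicates antagonism.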
# [6] = qHTS assay for small molecule antagonists of the retinoid-related orphan receptor gamma (ROR-gamma) signaling pathway - cell viability counter screen (AID 720652; active = well fitted curve in the direction sought with a large enough effect in the repeat runs; an effect the other way counts as inactive or inconclusive;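 also: series mostly up to about 92 µM; compound exposure lasted 16 hr before ATP read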)
# How it was run: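 Counter screen in CHO cells carrying TET-inducible ROR-gamma and an ROR response element-luciferase reporter; cells plated 5 hr, compound pinned, doxycycline added, then 16 hr at 37 C. Viability read as intracellular ATP by CellTiter-Glo luminescence.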
structure (smiles),measurement,setting,value
COC(=O)C1=C(C)NC(C)=C(C(=O)OCCCN2CCC(c3ccccc3)(c3ccccc3)CC2)[C@H]1c1cccc([N+](=O)[O-])c1,Potency,[1],inactive
same,outcome,[2],inactive
C[C@H]1C[C@H]2[C@@H]3CCC4=CC(=O)C=C[C@]4(C)[C@@]3(F)[C@@H](O)C[C@]2(C)[C@@]1(O)C(=O)CO,outcome,[3],inactive
same,max response,[4],-19.2%
O=c1cc(C2=CC=CC3Sc4ccccc4SC23)oc(N2CCOCC2)c1 (configuration not stated),Potency,[1],inactive
same,outcome,[2],inactive
Cc1nnc(C(C)C)n1C1CC2CCC(C1)N2CC[C@H](NC(=O)C1CCC(F)(F)CC1)c1ccccc1 (some centres not stated),outcome,[2],inactive
O=C(O)CCC(=O)C(=O)O,outcome,[5],inactive
same,outcome,[3],inactive
same,outcome,[6],inactive
same,max response,[4],-1.5%
CCC1(O)CC2CN(CCc3c([nH]c4ccccc34)[C@@](C(=O)OC)(c3cc4c(cc3OC)N(C=O)[C@H]3[C@](O)(C(=O)OC)[C@H](OC(C)=O)[C@]5(CC)C=CCN6CC[C@]43[C@@H]65)C2)C1 (some centres not stated),Potency,[1],inactive
same,outcome,[2],inactive
Nc1ccn([C@H]2CS[C@@H](CO)O2)c(=O)n1,outcome,[5],inactive
same,outcome,[3],inactive
same,outcome,[6],inactive
same,max response,[4],4.54%
